Shown are actives, neighbours in structure and some others; about 3.5% of the full set was active somewhere.
GPR151 ag = activators of human GPR151; activation, % at 11.2 µM; PathHunter beta-arrestin GPR151 cells, luminescence; AID 1508602; 650,000 tested, 1% active; in the data active = activation above about 4.9%
TEAD-YAP block = TEAD-YAP interaction inhibition. inhibition, % at 9.12 µM. HEK-TIYL cells, TEAD-Gal4/YAP UAS-luciferase luminescence. AID 1259422. 640,000 tested, 1.4% active; in the data active = inhibition above about 32%
MITF inh = inhibitors of human MITF; inhibition, % at 2.6 µM; AID 1259374; AlphaScreen MITF homodimerization, bead proximity signal; O75030; 650,000 tested, 0.91% active; in the data active = inhibition above about 50%
FBW7 activator = activators of human E3 ligase FBW7; AlphaScreen FBW7–phospho-cyclin E peptide binding, activator screen; normalized activity (activation), % at 26.1 µM; 650,000 tested, 0.13% active; AID 1259310; in the data active = normalized activity above about 1.9%;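 also: purified mutant Fbw7 with reduced substrate affinity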
Target sequence (Q969H0 whole entry, looked up): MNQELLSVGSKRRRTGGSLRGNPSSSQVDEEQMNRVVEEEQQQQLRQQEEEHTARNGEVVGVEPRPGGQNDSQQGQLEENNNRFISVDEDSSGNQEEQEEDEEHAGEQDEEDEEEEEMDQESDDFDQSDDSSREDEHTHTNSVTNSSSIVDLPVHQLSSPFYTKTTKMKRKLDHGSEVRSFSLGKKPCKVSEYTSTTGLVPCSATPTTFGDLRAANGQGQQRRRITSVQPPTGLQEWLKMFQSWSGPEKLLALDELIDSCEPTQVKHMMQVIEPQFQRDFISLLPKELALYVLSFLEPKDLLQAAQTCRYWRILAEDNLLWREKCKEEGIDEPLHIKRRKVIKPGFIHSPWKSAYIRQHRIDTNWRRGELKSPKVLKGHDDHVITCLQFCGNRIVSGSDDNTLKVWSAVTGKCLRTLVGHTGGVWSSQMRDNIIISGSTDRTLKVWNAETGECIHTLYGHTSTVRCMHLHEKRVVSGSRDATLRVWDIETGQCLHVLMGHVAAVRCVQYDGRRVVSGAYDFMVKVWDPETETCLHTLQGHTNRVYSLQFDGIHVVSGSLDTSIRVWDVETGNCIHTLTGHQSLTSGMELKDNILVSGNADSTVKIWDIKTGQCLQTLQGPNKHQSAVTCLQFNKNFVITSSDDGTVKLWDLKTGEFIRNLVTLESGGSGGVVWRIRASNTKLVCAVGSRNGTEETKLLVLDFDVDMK
Numbers stand for hits; 0 = inactive.

SMILES	GPR151 ag	TEAD-YAP block	MITF inh	FBW7 activator
COc1ccc2nc(NC(=O)c3ccco3)sc2c1	0	42	0	0
COc1cc(/C=C/[N+](=O)[O-])ccc1OCc1cccc(C(=O)O)c1	0	77	56	0
Cc1ccc(N2C(=O)SC(Nc3ccccc3)C2=O)cc1 (configuration not stated)	0	0	0	0
NS(=O)(=O)c1ccc(N/N=C/c2ccccc2Br)c([N+](=O)[O-])c1	0	0	0	0
COc1cccc(NC(=O)c2cnc(SCC(=O)N3CCN(c4ccccc4)CC3)n(C)c2=O)c1	0	35.5	0	0
O=C(N/N=C/c1cc(Cl)cc(Br)c1O)c1cccnc1	0	78.5	64.4	0
O=C(c1ccc([N+](=O)[O-])cc1)c1nc2c(n1O)CCCC2	0	0	0	0
Cc1ccc(OC(C)C(=O)NNC(=S)NCC2CCCO2)c([N+](=O)[O-])c1 (configuration not stated)	0	0	0	0
CCOC(=O)C1=C(C)NC2=C(C(=O)C(C(=O)OC)C(C)C2)C1c1ccc(C)cc1 (configuration not stated)	0	0	0	0
CC1(C)CC(=O)N(CC(=O)N2CCN(C(=O)c3ccco3)CC2)c2ccccc2S1	0	0	0	0
OCc1cccc(-c2cnc3c(NCc4ccc(F)cc4)nccn23)c1	0	0	0	0
Oc1c(C(Nc2ccccn2)c2ccc(F)cc2)ccc2cccnc12 (configuration not stated)	0	70	0	0
CN(Cc1ccccc1)C(=O)c1cc(COc2cccc3cnccc23)on1	0	33.4	0	0
CC(=O)Oc1ccc(C(=O)Nc2cc([N+](=O)[O-])ccc2F)cc1	0	0	0	0
Cc1ccc2ccc(C(Nc3ccccn3)c3ccc(N(C)C)cc3)c(O)c2n1 (configuration not stated)	0	0	0	0
Cc1ccc2cc3c(nc2c1)OCC(=O)N(Cc1ccccc1)C3	0	48	0	0
O=C(O)C1Nc2ccc([N+](=O)[O-])cc2C2C=CCC12 (configuration not stated)	0	0	85.3	0
CNC(=S)NNC(=O)c1ccc(O)cc1	0	0	0	0
CCOc1ccc2nc(N3CCC(C(=O)Nc4cccc(C(C)=O)c4)CC3)sc2c1	0	69	0	0
C(=C\c1nc2ccccc2[nH]1)/c1ccccc1	0	80	0	0
COC(=O)c1ccccc1NC(=O)c1sc2ncn(CC(=O)Nc3ccccc3OC)c(=O)c2c1C	0	0	0	0
COc1ccc(CC(=O)Nc2cc(Nc3ccccc3NC(C)=O)c(C(F)(F)F)cn2)cc1	0	67	0	0
Cc1nn2c(=O)c3c4c(sc3nc2c2ccccc12)CCCC4	0	52.1	0	0
COC(=O)c1cnn2c(C(F)(F)F)cc(-c3ccc(C)cc3)nc12	0	0	0	0
O=C(c1ccccc1)n1c(=S)nc2ccccn21	0	40	0	0
SMILES	GPR151 ag	TEAD-YAP block	MITF inh	FBW7 activator
CCOc1ccc(Nc2ncnc3nc[nH]c23)cc1	0	50.9	0	0
COc1ccc(-c2cn3cc(-c4ccc(F)cc4)nc3n2C)cc1	0	91.6	0	0
CCC(=O)NC(c1ccc(OC)c(OC)c1)c1cc([N+](=O)[O-])c2cccnc2c1O (configuration not stated)	0	0	68	0
c1ccc(Nc2nc(Nc3cccnc3)nc3c2ncn3-c2ccccc2)cc1	0	34	0	0
O=C(NC1CC1)c1ccc(-c2nc(C(=O)Nc3ccc(Oc4ccccc4)cc3)cs2)cc1	0	32.5	0	0
Cc1occc1-c1nnc(SCC(=O)c2ccc(F)cc2)n1C	0	0	0	0
C=CCc1cccc(/C=N/NC(=O)c2ccccc2O)c1O	0	42	0	0
CCN(CC)CC(=O)Nc1c2c(nc3ccccc13)CCCC2	0	0	0	0
Fc1ccccc1Nc1nc(NCc2ccccc2)c2ccccc2n1	0	47	0	0
CS(=O)(=O)c1ccc2nc(NC(=O)CCCOc3ccccc3)sc2c1	0	0	0	0
Cc1cc(C(=O)N/N=C(\CCC(=O)O)c2cccs2)c2ccccc2n1	0	51	0	0
Cc1csc(=Nc2ccccc2F)n1/N=C/c1ccsc1	0	0	0	0
O=C1N=C(c2ccccc2)S/C1=C/C=C\c1ccccc1	0	0	0	0
O=C(COc1ccccc1Br)Nc1nccs1	0	75.0	0	0
COc1ccc(C(=O)N2CCN(Cc3cc(OC)c(OC)c(OC)c3)CC2)cc1OC	0	0	0	0
Clc1ccc(Cl)c(OCCCCN2CCNCC2)c1	0	0	0	0
Cc1c(/C=N/NC(=O)c2ccc([N+](=O)[O-])cc2Cl)cnn1C	0	0	0	0
N=C(N)c1ccc(N)cc1	0	0	0	0
Cc1nc2c(cc(Oc3nnc(C)c4ccccc34)c3ccsc32)s1	0	0	0	0
Cc1ccc(NC(=O)C2C3C=CC4(O3)C2C(=O)N(CCCOC(C)C)C4C(=O)NC2CCCC(C)C2C)cc1Cl (configuration not stated)	0	0	0	0

Assay outcomes from PubChem.
